{"source": "PubChem BioAssay (NCATS)", "note": "Inconclusive results are not listed. Active and inactive are the calls of the source. Unless noted, the call rests on the fitted dose curve; in most records, active means well fitted activation curve with a large enough effect in the main read-out, with a control signal flat (not every such curve was filed as active); inconclusive means small, poorly fitted or top-dose-only effect, or effect the other way, or a change in a side signal; inactive means flat fitted curve, though single readings scatter."}
{"target": "Mitogen-activated protein kinase 10 (Mus musculus) (UniProt Q61831)", "assay": "JNK3 AlphaScreen Assay (AID 530; active means well fitted curve in either direction with a large enough effect, not every such curve was filed as active;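 further: kinase came from lysate of stimulated human HepG2 cells; on the % scale 0 is the no-effect control and ±100 the full control effect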)", "conditions": "JNK3 lysate, c-Jun phosphorylation; series mostly up to 57.1 µM; activity change, negative = inhibition: at the top concentration", "outline": "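Phosphorylation of biotinylated GST-cJun(1-79) at Ser73 is measured by AlphaScreen proximity luminescence. Enzyme is JNK3 in HepG2 lysates activated with interleukin-1beta and tumor necrosis factor alpha; ATP is 10 uM final.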"}
{"compound": "OC1c2ccccc2-c2nc3ccccc3cc21", "note": "(stereo not given)", "activity change, negative = inhibition": "-28.4% (inactive)"}
{"compound": "C=C(CC1([C@@H](NP(=O)(c2ccccc2)c2ccccc2)[C@H]2C[C@@H]2CCN(C(=O)OCC)S(=O)(=O)c2ccc(C)cc2)CC1)c1ccccc1", "activity change, negative = inhibition": "-12.8% (inactive)"}
{"compound": "COC(=O)C1(C)C=C2C(=C(c3ccccc3)C(=O)C2C)CN1", "note": "(stereo not given)", "activity change, negative = inhibition": "-2.74% (inactive)"}
{"compound": "CCCCCC1=C2CNC(CCC)(C(=O)OC)C=C2C(C)C1=O", "note": "(stereo not given)", "activity change, negative = inhibition": "-3.27% (inactive)"}
{"compound": "COC(=O)[C@H]1C[C@@H]1[C@H](NC(=O)c1cc(C)on1)c1ccccc1", "activity change, negative = inhibition": "-1.92% (inactive)"}
{"target": "3',5'-cyclic-AMP phosphodiesterase 4B (Homo sapiens) (UniProt Q07343)", "sequence (Q07343 whole entry, looked up)": "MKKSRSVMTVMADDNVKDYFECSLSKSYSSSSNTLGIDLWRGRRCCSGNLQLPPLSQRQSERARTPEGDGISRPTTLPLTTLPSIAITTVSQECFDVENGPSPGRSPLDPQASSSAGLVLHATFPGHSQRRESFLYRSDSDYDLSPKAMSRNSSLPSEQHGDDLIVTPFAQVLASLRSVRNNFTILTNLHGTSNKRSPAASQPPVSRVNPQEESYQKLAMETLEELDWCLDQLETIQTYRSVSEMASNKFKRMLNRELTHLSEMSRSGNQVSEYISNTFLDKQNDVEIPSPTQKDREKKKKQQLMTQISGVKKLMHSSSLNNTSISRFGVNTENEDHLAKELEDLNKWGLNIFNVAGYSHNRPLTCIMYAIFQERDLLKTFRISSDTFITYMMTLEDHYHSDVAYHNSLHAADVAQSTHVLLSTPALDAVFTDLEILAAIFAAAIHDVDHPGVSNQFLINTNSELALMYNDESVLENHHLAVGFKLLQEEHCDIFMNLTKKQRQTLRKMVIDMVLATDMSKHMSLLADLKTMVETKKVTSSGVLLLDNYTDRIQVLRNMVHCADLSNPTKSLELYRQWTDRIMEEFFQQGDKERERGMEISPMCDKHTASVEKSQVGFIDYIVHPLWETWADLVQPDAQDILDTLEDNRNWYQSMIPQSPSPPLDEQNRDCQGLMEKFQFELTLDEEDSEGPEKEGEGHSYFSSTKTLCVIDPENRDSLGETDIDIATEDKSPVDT", "assay": "qHTS Assay for Inhibitors of PDE-IV (AID 607); further: % of control where 0% means no effect", "conditions": "HEK293 ACTOne CNG channel cells, membrane potential fluorescence; series mostly up to 22.9 µM; activation (PDE inhibition): at the top concentration", "outline": "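HEK293 ACTOne cells with CNG channel (1000/well), endogenous PDE4; membrane potential dye, compounds up to 22.9 uM final. Fluorescence Ex 535/Em 590; RO 20-1724 (100 uM final) as reference.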"}
{"compound": "COC(=O)[C@@]1(Cc2ccc(F)cc2)[C@@H]2C(=CC(=O)[C@H]2CC(=O)C(=O)N(C)C)CN1C(=O)c1ccccc1", "activation (PDE inhibition)": "3.56% (inactive)"}
{"compound": "C/C(=C\\C1CCCCC1)C(NC(=O)c1ccc(C(F)(F)F)cc1)c1ccc(-c2ccccc2)cc1", "note": "(stereo not given)", "activation (PDE inhibition)": "4.68% (inactive)"}
{"compound": "CCc1c2c(nc3ccc(OC)cc13)COC2", "activation (PDE inhibition)": "9.9% (inactive)"}
{"compound": "CC1(C)C(=O)C(c2ccccc2)=C2CN3C(=O)N(CCc4ccccc4)C(=O)C3(Cc3ccccc3)C=C21", "note": "(stereo not given)", "activation (PDE inhibition)": "16.2% (inactive)"}
{"compound": "C[C@H](CO)NC(=O)[C@@H]1C[C@H]1[C@@H](NP(=O)(c1ccccc1)c1ccccc1)c1ccccc1", "activation (PDE inhibition)": "-1.22% (inactive)"}
{"compound": "COC(=O)[C@@]1(Cc2ccc(F)cc2)[C@H]2c3cc(C(=O)N(C)C)n(Cc4c(CO)[nH]cc(C)c4=O)c3C[C@H]2CN1C(=O)c1ccccc1", "activation (PDE inhibition)": "-14.1% (inactive)"}
{"compound": "C[C@@]1(C(NC(=O)c2cccs2)c2ccc(-c3ccccc3)cc2)C[C@H]1C1CCCCC1", "note": "(stereo not given in full)", "activation (PDE inhibition)": "10.8% (inactive)"}
{"compound": "COC(=O)[C@@]1(Cc2ccc(OC)cc2)[C@H]2c3cc(C(=O)N4CCCC4)n(Cc4ccc(Cl)c(C(F)(F)F)c4)c3C[C@H]2CN1C(=O)c1ccccc1", "activation (PDE inhibition)": "19% (inactive)"}
{"compound": "CCC/C=C(\\CCC)C(NC(=O)c1ccc(C(F)(F)F)cc1)c1ccc(C(F)(F)F)cc1", "note": "(stereo not given)", "activation (PDE inhibition)": "29.1% (inactive)"}
{"compound": "C[C@@H](C(=O)NCc1nc2ccccc2[nH]1)[C@@H]1C[C@@]1(C)[C@@H](NC(=O)OCc1ccccc1)c1ccccc1", "activation (PDE inhibition)": "-1.34% (inactive)"}
{"compound": "C[C@@]1(C(NC(=O)Cc2ccccc2)c2ccc(-c3ccccc3)cc2)C[C@H]1C1CCCCC1", "note": "(stereo not given in full)", "activation (PDE inhibition)": "14.4% (inactive)"}
{"compound": "C[C@@H](C(=O)O)[C@@H]1C[C@@]1(C)[C@@H](NC(=O)OCc1ccccc1)c1ccccc1", "activation (PDE inhibition)": "10.6% (inactive)"}
{"compound": "CC(C)=C1C(=O)C(c2ccccc2)=C2CN3C(=O)N(CCc4ccccc4)C(=O)[C@]3(Cc3ccccc3)[C@H]21", "activation (PDE inhibition)": "28.7% (inactive)"}
{"compound": "COC(=O)C1(CC(C)C)C=C2C(=C(C(C)C)C(=O)C2C)CN1", "note": "(stereo not given)", "activation (PDE inhibition)": "6.8% (inactive)"}
{"compound": "COC(=O)[C@H]1C[C@@H]1[C@H](NC(=O)Oc1ccc(F)cc1)c1ccccc1", "activation (PDE inhibition)": "2.34% (inactive)"}
{"compound": "CCCC1(C(=O)OC)C=C2C(=C(C)C(=O)C2C)CN1", "note": "(stereo not given)", "activation (PDE inhibition)": "-7.56% (inactive)"}
{"compound": "CCc1c2c(nc3cccc(C(C)C)c13)-c1cccc(=O)n1C2", "activation (PDE inhibition)": "24.8% (inactive)"}
{"compound": "COC(=O)[C@@H]1C[C@H]1[C@@H](NC(=O)c1cc(C)nn1C)c1ccccc1", "activation (PDE inhibition)": "4.89% (inactive)"}
{"compound": "C[C@@H](C(=O)Nc1ccc2ccccc2c1)[C@@H]1C[C@@]1(C)[C@@H](NC(=O)Oc1ccc(F)cc1)c1ccccc1", "activation (PDE inhibition)": "-8.17% (inactive)"}
{"compound": "COC(=O)[C@H]1C[C@@H]1[C@H](NC(=O)c1cnccn1)c1ccccc1", "activation (PDE inhibition)": "7.83% (inactive)"}
{"compound": "C[C@@H](C(=O)Nc1ccc2ccccc2c1)[C@@H]1C[C@@]1(C)[C@@H](NC(=O)c1ccncc1Cl)c1ccccc1", "activation (PDE inhibition)": "11.9% (inactive)"}
{"compound": "CCCC1(C(=O)OC)C=C2C(=C(C(C)C)C(=O)C2C)CN1", "note": "(stereo not given)", "activation (PDE inhibition)": "2.43% (inactive)"}
{"compound": "C#CCCCC(=O)Nc1ccccc1", "activation (PDE inhibition)": "7.41% (inactive)"}
{"compound": "COC(=O)[C@@]1(Cc2ccc(F)cc2)[C@H]2c3cc(C(=O)N4CCCC4)n(Cc4ccc(Cl)c(C(F)(F)F)c4)c3C[C@H]2CN1C(=O)c1ccccc1", "activation (PDE inhibition)": "-4.07% (inactive)"}
{"compound": "CCCCCC1=C2CNC(C)(C(=O)OC)C=C2C(C)C1=O", "note": "(stereo not given)", "activation (PDE inhibition)": "-6.94% (inactive)"}
{"compound": "COC(=O)[C@@H]1C[C@H]1[C@@H](NC(=O)c1cc(C)on1)c1ccccc1", "activation (PDE inhibition)": "14.4% (inactive)"}
{"compound": "COC(=O)[C@@]1(Cc2ccccc2)[C@H]2c3cc(C(=O)N4CCCC4)n(CCc4ccccn4)c3C[C@H]2CN1C(=O)c1ccccc1", "activation (PDE inhibition)": "16.4% (inactive)"}
{"compound": "C[C@@H](C(=O)Nc1ccc2ccccc2c1)[C@H]1C[C@]1(C)[C@H](NS(=O)(=O)c1ccc(-c2ccccc2)cc1)c1ccccc1", "activation (PDE inhibition)": "24.4% (inactive)"}
{"compound": "COC(=O)C1(Cc2ccccc2)C=C2C(=C(C)C(=O)C2C)CN1", "note": "(stereo not given)", "activation (PDE inhibition)": "-1.57% (inactive)"}
{"compound": "C[C@H]1C2=C3C(CC[C@H]4C(OCc5ccc(F)cc5C(F)(F)F)OC[C@](C)([C@@H]34)N(C(=O)OC(C)(C)C)C2)C(CO)C1CO", "note": "(stereo not given in full)", "activation (PDE inhibition)": "-4.06% (inactive)"}
{"compound": "O=C(NCc1nc2ccccc2[nH]1)[C@H]1C[C@@H]1[C@H](NP(=O)(c1ccccc1)c1ccccc1)c1ccccc1", "activation (PDE inhibition)": "21.6% (inactive)"}
{"compound": "CC[C@H]1C2=C3C(CC[C@H]4C(OCc5ccc(F)cc5C(F)(F)F)OC[C@](C)([C@@H]34)N(C(=O)OC(C)(C)C)C2)C(COC)C1COC", "note": "(stereo not given in full)", "activation (PDE inhibition)": "17.3% (inactive)"}
{"compound": "CCCC/C=C/C(NC(=O)C(C)(C)C)c1ccccc1", "note": "(stereo not given)", "activation (PDE inhibition)": "2.43% (inactive)"}
{"compound": "COC(=O)[C@@H]1C[C@H]1[C@@H](NC(=O)c1cccnc1)c1ccccc1", "activation (PDE inhibition)": "2.81% (inactive)"}
{"compound": "CCCC[C@H]1C[C@@H]1[C@@H]1N(P(=O)(c2ccccc2)c2ccccc2)C[C@@](O)(c2ccccc2)CC12CC2", "activation (PDE inhibition)": "29.8% (inactive)"}
{"compound": "OC1c2ccccc2-c2nc3ccccc3cc21", "note": "(stereo not given)", "activation (PDE inhibition)": "24.5% (inactive)"}
{"compound": "C=C(CC1([C@@H](NP(=O)(c2ccccc2)c2ccccc2)[C@H]2C[C@@H]2CCN(C(=O)OCC)S(=O)(=O)c2ccc(C)cc2)CC1)c1ccccc1", "activation (PDE inhibition)": "13% (inactive)"}
{"compound": "COC(=O)C1(C)C=C2C(=C(c3ccccc3)C(=O)C2C)CN1", "note": "(stereo not given)", "activation (PDE inhibition)": "6.08% (inactive)"}
{"compound": "CCCCCC1=C2CNC(CCC)(C(=O)OC)C=C2C(C)C1=O", "note": "(stereo not given)", "activation (PDE inhibition)": "18.9% (inactive)"}
{"compound": "COC(=O)[C@H]1C[C@@H]1[C@H](NC(=O)c1cc(C)on1)c1ccccc1", "activation (PDE inhibition)": "18.9% (inactive)"}
